Data from paper PMC5540273 (PLoS ONE, 2017).

System: FLT1
Conditions: concentration: 1 μM,replicates: in singlicate; n = 1
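Also: KINOMEscan kinase panel screen.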

Structure (SMILES)	%Inh
C=CC(=O)Nc1cc2c(Nc3ccc(F)c(Cl)c3)ncnc2cc1OCCCN1CCOCC1 [GW781483]	15%
CC(C)Nc1cc(-c2ccc3c(N)n[nH]c3c2)nc(N)n1 [GSK2221681]	18%
COc1ccc(C[C@@H](CN)NC(=O)c2cc(Br)c(-c3ccnc4[nH]ccc34)s2)cc1.Cl.Cl [GSK1389063]	82%
Cc1occc1-c1nc(N)c(OC[C@@H](N)Cc2c[nH]c3ccccc23)cc1-c1cc2c(C)n[nH]c2cn1 [GSK1660450]	31%
Cc1ccc2c(-c3ccncc3)c(-c3ccc(F)cc3)nn2c1.Cl [GW461484]	5%
O=C(NCCCN1CCOC1=O)c1cnc(NCc2cc(Cl)ccc2Cl)nc1NC1CCCC1	6%
Cc1n[nH]c2ccc(-c3cc(OC[C@@H](N)Cc4ccccc4)cnc3-c3ccoc3)cc12.O=C(O)C(F)(F)F.O=C(O)C(F)(F)F [GSK507358]	2%
Cc1cc2cn[nH]c2cc1-c1cccc2c(N)c(C(N)=O)nnc12	0%
NC(=O)c1cc(-c2ccccc2)cc2c(C3CCNCC3)c[nH]c12 [GSK301362]	37%
Cc1ccc(-n2nc(C(C)(C)C)cc2NC(=O)Nc2ccc(OCCN3CCOCC3)c3ccccc23)cc1 [GW839464]	67%
CC(C)N1C(=O)Cc2cc(Nc3ncc(C(F)(F)F)c(NCc4cccc(S(C)(=O)=O)c4)n3)ccc21	62%
O=C(NCCNc1ccnc(NCc2ccc(F)cc2)n1)c1cc2ccccc2s1 [GSK1379944]	27%
CNC(=O)c1ccccc1Sc1ccc2c(/C=C/c3ccccn3)n[nH]c2c1	99.6%
Nc1nc(Nc2ccccc2)cc(-c2ccc3c(N)n[nH]c3c2)n1 [GSK2225749]	10%
CCN(CC)CCCCNc1ncc2cc(-c3c(Cl)cccc3Cl)c(NC(=O)NC(C)(C)C)nc2n1	99%
Cc1cc(C(=O)Nc2ccc(Oc3ccc4nc(NC(=O)C5CC5)cn4n3)cc2)nn1-c1ccccc1	88%
CN(C)CC(O)COc1ccc(Nc2nccc(-c3cnn4nc(N5CCOCC5)ccc34)n2)cc1 (stereo not drawn) [GW767488]	11%
Cl.Cl.Nc1nc(-c2ccc3c(N)n[nH]c3c2)cc(N2CCCC(NC(=O)c3ccccc3)C2)n1 (stereo not drawn) [GSK2286775]	16%
CN(C)CCOc1ccc(-c2cc(-c3c[nH]nc3-c3ccccn3)ccn2)cc1 [GW835314]	0%
C[C@@H]1CCN(C(=O)CC#N)C[C@@H]1N(C)c1ncnc2[nH]ccc12	0%
Cl.Cl.NC[C@H](CC1CCCCC1)NC(=O)c1cc(Br)c(-c2ccnc3[nH]ccc23)s1 [GSK1581427]	39%
Cl.Cl.NC[C@H](Cc1ccc(C(F)(F)F)cc1)NC(=O)c1cc(Br)c(-c2ccnc3[nH]ccc23)s1 [GSK1487252]	62%
Cl.Oc1cc(-c2nc(-c3ccccc3)[nH]c2-c2ccncc2)ccc1Cl [SB-386023]	2%
C[C@H]1Oc2cc(cnc2N)-c2c(nn(C)c2C#N)CN(C)C(=O)c2ccc(F)cc21	0%
C[C@@H](Oc1cc(-c2cnn(C3CCNCC3)c2)cnc1N)c1c(Cl)ccc(F)c1Cl	28%
CCn1c(-c2nonc2N)nc2c(C#CC(C)(C)O)nc(OCCN)cc21.Cl.Cl [GSK902056]	16%
CCN(CC)CCOc1ccc(Nc2ncc3cc(-c4c(Cl)cccc4Cl)c(=O)n(C)c3n2)cc1 [SB-601273]	99%

System: FLT3-autoinhibited
Conditions: concentration: 1 μM,replicates: in singlicate; n = 1

Structure (SMILES)	%Inh
C=CC(=O)Nc1cc2c(Nc3ccc(F)c(Cl)c3)ncnc2cc1OCCCN1CCOCC1 [GW781483]	2%
CC(C)Nc1cc(-c2ccc3c(N)n[nH]c3c2)nc(N)n1 [GSK2221681]	0%
COc1ccc(C[C@@H](CN)NC(=O)c2cc(Br)c(-c3ccnc4[nH]ccc34)s2)cc1.Cl.Cl [GSK1389063]	42%
Cc1occc1-c1nc(N)c(OC[C@@H](N)Cc2c[nH]c3ccccc23)cc1-c1cc2c(C)n[nH]c2cn1 [GSK1660450]	0%
Cc1ccc2c(-c3ccncc3)c(-c3ccc(F)cc3)nn2c1.Cl [GW461484]	0%
O=C(NCCCN1CCOC1=O)c1cnc(NCc2cc(Cl)ccc2Cl)nc1NC1CCCC1	0%
Cc1n[nH]c2ccc(-c3cc(OC[C@@H](N)Cc4ccccc4)cnc3-c3ccoc3)cc12.O=C(O)C(F)(F)F.O=C(O)C(F)(F)F [GSK507358]	0%
Cc1cc2cn[nH]c2cc1-c1cccc2c(N)c(C(N)=O)nnc12	19%
NC(=O)c1cc(-c2ccccc2)cc2c(C3CCNCC3)c[nH]c12 [GSK301362]	25%
Cc1ccc(-n2nc(C(C)(C)C)cc2NC(=O)Nc2ccc(OCCN3CCOCC3)c3ccccc23)cc1 [GW839464]	0%
CC(C)N1C(=O)Cc2cc(Nc3ncc(C(F)(F)F)c(NCc4cccc(S(C)(=O)=O)c4)n3)ccc21	57%
O=C(NCCNc1ccnc(NCc2ccc(F)cc2)n1)c1cc2ccccc2s1 [GSK1379944]	0%
CNC(=O)c1ccccc1Sc1ccc2c(/C=C/c3ccccn3)n[nH]c2c1	15%
Nc1nc(Nc2ccccc2)cc(-c2ccc3c(N)n[nH]c3c2)n1 [GSK2225749]	19%
CCN(CC)CCCCNc1ncc2cc(-c3c(Cl)cccc3Cl)c(NC(=O)NC(C)(C)C)nc2n1	24%
Cc1cc(C(=O)Nc2ccc(Oc3ccc4nc(NC(=O)C5CC5)cn4n3)cc2)nn1-c1ccccc1	18%
CN(C)CC(O)COc1ccc(Nc2nccc(-c3cnn4nc(N5CCOCC5)ccc34)n2)cc1 (stereo not drawn) [GW767488]	40%
Cl.Cl.Nc1nc(-c2ccc3c(N)n[nH]c3c2)cc(N2CCCC(NC(=O)c3ccccc3)C2)n1 (stereo not drawn) [GSK2286775]	2%
CN(C)CCOc1ccc(-c2cc(-c3c[nH]nc3-c3ccccn3)ccn2)cc1 [GW835314]	35%
C[C@@H]1CCN(C(=O)CC#N)C[C@@H]1N(C)c1ncnc2[nH]ccc12	0%
Cl.Cl.NC[C@H](CC1CCCCC1)NC(=O)c1cc(Br)c(-c2ccnc3[nH]ccc23)s1 [GSK1581427]	8%
Cl.Cl.NC[C@H](Cc1ccc(C(F)(F)F)cc1)NC(=O)c1cc(Br)c(-c2ccnc3[nH]ccc23)s1 [GSK1487252]	23%
Cl.Oc1cc(-c2nc(-c3ccccc3)[nH]c2-c2ccncc2)ccc1Cl [SB-386023]	0%
C[C@H]1Oc2cc(cnc2N)-c2c(nn(C)c2C#N)CN(C)C(=O)c2ccc(F)cc21	0%
C[C@@H](Oc1cc(-c2cnn(C3CCNCC3)c2)cnc1N)c1c(Cl)ccc(F)c1Cl	31%
CCn1c(-c2nonc2N)nc2c(C#CC(C)(C)O)nc(OCCN)cc21.Cl.Cl [GSK902056]	0%
CCN(CC)CCOc1ccc(Nc2ncc3cc(-c4c(Cl)cccc4Cl)c(=O)n(C)c3n2)cc1 [SB-601273]	65%
